FLuc counter: inhibits or activates purified firefly luciferase, miR-21 counter-screen; 360,000 tested, 6.9% active; P08659; Potency, µM (doses to about 57.5 µM), for the others: at the highest dose activity change, negative = inhibition, most hits filed as inhibitors; AID 588342; purified FLuc, Km substrates, luminescence inhibition;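 note: plate controls were vehicle for no effect and reference inhibitor for full effect; nearly all actives have a fitted effect of over 55% in size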
Target sequence (P08659 whole entry, looked up): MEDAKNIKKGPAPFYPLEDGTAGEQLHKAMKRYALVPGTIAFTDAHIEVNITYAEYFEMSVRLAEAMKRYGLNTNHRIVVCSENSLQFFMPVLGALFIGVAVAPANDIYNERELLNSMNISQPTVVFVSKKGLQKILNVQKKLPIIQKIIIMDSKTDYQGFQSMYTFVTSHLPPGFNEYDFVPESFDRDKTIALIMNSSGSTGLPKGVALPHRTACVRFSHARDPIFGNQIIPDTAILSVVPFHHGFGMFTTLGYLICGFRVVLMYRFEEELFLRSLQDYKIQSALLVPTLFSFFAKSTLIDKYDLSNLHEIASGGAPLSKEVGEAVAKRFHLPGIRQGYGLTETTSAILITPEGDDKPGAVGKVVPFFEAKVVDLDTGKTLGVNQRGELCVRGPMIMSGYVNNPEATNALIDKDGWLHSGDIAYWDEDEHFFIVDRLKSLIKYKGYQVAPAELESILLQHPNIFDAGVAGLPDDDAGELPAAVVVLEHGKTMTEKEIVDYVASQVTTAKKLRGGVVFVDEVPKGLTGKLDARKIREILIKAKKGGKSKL
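Purified P. pyralis luciferase (10nM final) with 10uM D-luciferin and 10uM ATP (Km levels) in 50mM Tris acetate pH 7.5, 10mM Mg acetate, 0.01% Tween-20, 0.05% BSA; qHTS 6-point titration, ~60 µM downward; luminescence read.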
NPC1 prom act: activates the NPC1 promoter; Huh7 NPC1 promoter luciferase reporter, 24 h; Potency, µM (highest dose often 9.22 µM), without a hit: at the top dose activation, usual class: activators; 320,000 tested, 2.4% active; note: % of control where 0% means no effect; nearly all actives have a fitted effect of over 60% in size
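Luciferase expression driven by the NPC1 promoter was measured in stably transfected Huh7 cells after a 24 h compound incubation, using a luciferase reagent and a luminescence read.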
Rab9 prom act: activates the Rab9 promoter; AID 485297; Potency, µM (titrated, usually from 9.22 µM), without a hit: at the highest dose activation, negative = inhibition, usual class: activators; 320,000 tested, 2.8% active; Huh7 Rab9 promoter-luciferase reporter, luminescence, 24 h; note: % of control where 0% means no effect; nearly all actives have a fitted effect of over 60% in size
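Steps: seed 1500 Huh7 Rab9-luc cells per well, rest 2 h at 37 °C; add compound in DMSO; incubate 24 h; add luciferase reagent, 10 min ambient; read luminescence.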
SMN2 splice up: enhancers of SMN2 splice variant expression; HEK293 SMN2-luciferase splicing reporter, luminescence, 30-36 h; Potency, µM (titrated, usually from 46.1 µM), without a hit: at the highest dose activity change, positive = activation, actives largely listed as activators; 210,000 tested, 2.8% active; AID 1458; note: % of control where 0% means no effect; nearly all actives have a fitted effect of over 55% in size
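qHTS luciferase splicing reporter: luminescence rises when SMN2 exon 7 is included in transfected HEK293 cells. Compound exposure lasted 30-36 h at 37C, with 4.5 mM final sodium butyrate as control, followed by a ONE-Glo read.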
ELG1 genotox: genotoxicity induction in ELG1-luciferase HEK293T cells | HEK293T ELG1-luciferase reporter, luminescence, 16 h | Potency, µM (titrated, usually from 46 µM), inactives show at the highest dose activity change, positive = activation, actives largely listed as activators | 330,000 tested, 1.3% active | AID 504466; note: % of control where 0% means no effect; nearly all actives have a fitted effect of over 60% in size
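HEK293T cells expressing luciferase-tagged ELG1 were exposed to compound or DMSO vehicle for 16 hr at 37 °C and 5% CO2. Luciferase activity was then measured with ONE-Glo after 30 min at room temperature.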
* = called active by the depositor; ? = inconclusive; · = not tested or not shown. Compounds with a hit are over-represented: about 7.5% of the library has one in this group of screens. Calls come from the whole dose curve; as a rule, active = well fitted curve in the direction sought with a large enough effect; inconclusive = small, poorly fitted or top-dose-only effect, or another doubt; inactive = no such curve, though single readings can be large; an effect the other way counts as inactive or inconclusive. Potency is the fitted concentration of half-maximal effect.

SMILES	FLuc counter	NPC1 prom act	Rab9 prom act	SMN2 splice up	ELG1 genotox
Cc1ccc(S(=O)(=O)NNC(=O)c2ccncc2)cc1	-1.7%	-1.3%	1.8%	9.6%	1.0%
O=C(Cn1nnc(-c2ccccc2)n1)N1CCCCC1	0.0%	26.9%	?	·	?
C/C(CC(=O)Nc1ccc2c(c1)OCO2)=N\NC(=O)c1ccc(N)cc1	?	9.3%	9.5%	·	2.4%
Cc1ccc(C(=O)Sc2cccccc2=O)cc1	3.01µM*	-39.3%	-52.2%	·	6.51µM*
CCc1nn2c(=O)cc(COC(=O)C(c3ccccc3)c3ccccc3)nc2s1	7.1%	·	·	·	·
Cc1cccc(OCCCOc2cccc3cccnc23)c1C	?	-3.4%	4.6%	-20.6%	-0.6%
Cc1ccc(CSc2nc3cccnc3n2Cc2nc(-c3ccccc3F)oc2C)cc1	5.36µM*	·	·	·	·
CCOc1ccc(-c2cc(CCCC(=O)NCCC(C)C)no2)cc1	6.01µM*	16.8%	25.4%	-11.9%	4.2%
O=C(NCC(=O)N(CC1CCCO1)C1(C(=O)NC2CCCC2)CCCCC1)c1ccccc1 (stereo not given)	1.5%	0.1%	2.9%	-6.8%	-6.9%
C/C(=N\NC(=O)c1ccco1)c1ccc(-c2ccccc2)cc1	2.39µM*	3.16µM*	3.55µM*	·	9.2µM*
O=C(NC(=S)NCCOCc1ccc(Cl)cc1)c1cccnc1	-2.0%	1.6%	-3.6%	10.6%	-1.3%
Oc1ccccc1CNc1cnc2ccccc2c1	10.7µM*	?	?	?	?
CCCCN(C(=O)C1CC(=O)N(c2ccc3c(c2)OCCO3)C1)c1c(N)n(CC(C)C)c(=O)[nH]c1=O (stereo not given)	5.4%	-0.2%	23.5%	·	-3.4%
COC(=O)c1ccc(COc2cc([N+](=O)[O-])cc3cccnc23)o1	21.3µM*	-0.1%	-0.8%	·	-2.3%
COc1ccc(CCN(C)Cc2nc(Cc3ccc(OC)c(OC)c3)no2)cc1OC	-0.9%	0.5%	-14.9%	·	-9.3%
O=C1ON=C(c2ccccc2)/C1=C\c1ccco1	?	7.9%	0.1%	·	16.0%
Cc1cc(/C=N/NC(=O)c2ccncc2)c(C)n1-c1ccccc1	1.9µM*	22.7%	?	?	?
Cc1nn(-c2ccccc2)c2sc(C(=O)N3CCCCC3)cc12	19µM*	·	·	?	·
CCCCCOC(=O)c1ccc(NC(=O)c2cccc(NC(=O)c3ccccc3C(=O)O)c2)cc1	19µM*	1.7%	0.2%	·	-2.0%
CS(=O)(=O)c1ccc(NC(=O)CCN2C(=O)C3CC=CCC3C2=O)cc1 (stereo not given)	-3.1%	0.3%	2.3%	·	-6.3%
CCOC(=O)c1cnc2c(-c3ccccc3)cnn2c1N	0.601µM*	0.631µM*	0.501µM*	10µM*	?
COc1ccccc1N1CCN(C(=O)c2cc(-c3ccc4c(c3)OCO4)on2)CC1	?	0.8%	-1.0%	7.7%	-6.2%
COc1cc(Cl)c(C)cc1NC(=O)COC(=O)C1=NN(c2ccccc2)C(=O)CC1	·	·	·	·	2.7%
CC(C)c1ccc(Nc2nnc(SC3CCOC3=O)s2)cc1 (stereo not given)	7.57µM*	-0.4%	0.1%	5.5%	-0.8%
O=C(Nc1nnc(SCC(=O)N2CCCCC2)s1)c1cccs1	19µM*	1.6%	17.1%	?	2.3%
SMILES	FLuc counter	NPC1 prom act	Rab9 prom act	SMN2 splice up	ELG1 genotox
Cc1nc(-c2ccc(C(=O)Nc3cccc(F)c3)cc2)cs1	0.269µM*	0.0891µM*	?	·	?
COc1cc(SC)ccc1C(=O)Nc1ccc(C)cc1C	2.69µM*	2.51µM*	3.55µM*	12.6µM*	?
O=C(CS(=O)(=O)c1ccccc1)c1ccc2c(c1)OCCO2	6.01µM*	2.82µM*	2.82µM*	-11.0%	?
Cc1c(C(=O)N2CCN(Cc3cccs3)CC2)oc2ccccc12	·	-5.9%	0.4%	·	0.8%
Cc1cccc(NC(=O)CNC(=O)CN2C(=O)NC3(CCc4ccccc43)C2=O)c1C (stereo not given)	1.4%	-0.1%	7.9%	·	0.6%
Cc1ccc(Cn2nc(C)c(NC(=O)c3noc4c3CCCCC4)c2C)cc1	1.7%	-0.9%	1.0%	-32.6%	-7.6%
Nc1nccc(/C=C/c2ccc(Cl)cc2)n1	6.01µM*	1.78µM*	2.24µM*	·	?
CCOC(=O)/C(C#N)=C\c1c(OCC)n(CC)c2ccccc12	3.0%	1.1%	0.6%	-14.6%	-4.9%
CCOc1ccc(-c2c(=O)n(OCc3nc4ccccc4[nH]3)c3ccccc3[n+]2[O-])cc1	16.9µM*	-3.1%	20.5%	·	-1.8%

Source: PubChem (National Center for Advancing Translational Sciences (NCATS))
